From ChEMBL document CHEMBL3433997, “St. Jude Leishmania screening dataset” (2016)

Assays:
Type in all cases: functional
[1] = target: Solute carrier family 2, facilitated glucose transporter member 1 (Homo sapiens) (UniProt P11166); assay: ST_JUDE_LEISH: Cytotoxicity at 2uM final concentration against transgenic Leishmania Mexicana promastigotes LmGLUT1 that are glucose transport deficient and complemented with the human glucose transporter GLUT1. Activity is measured by DNA content using SYBR green in vitro
[2] = target: Hexose transporter 1 (Plasmodium falciparum) (UniProt O97467); assay: ST_JUDE_LEISH: Cytotoxicity at 2uM final concentration against transgenic Leishmania Mexicana promastigotes LmPfHT that are glucose transport deficient and complemented with the Plasmodium falciparum hexose transporter. Activity is measured by DNA content using SYBR green in vitro
[3] = target: Glucose transporter (Leishmania mexicana) (UniProt O61059); assay: ST_JUDE_LEISH: Cytotoxicity at 2uM final concentration against transgenic Leishmania Mexicana promastigotes LmGT2 that are glucose transport deficient and complemented with the L. Mexicana glucose transporter 2. Activity is measured by DNA content using SYBR green in vitro

Solute carrier family 2, facilitated glucose transporter member 1 (Homo sapiens), sequence (P11166 whole entry): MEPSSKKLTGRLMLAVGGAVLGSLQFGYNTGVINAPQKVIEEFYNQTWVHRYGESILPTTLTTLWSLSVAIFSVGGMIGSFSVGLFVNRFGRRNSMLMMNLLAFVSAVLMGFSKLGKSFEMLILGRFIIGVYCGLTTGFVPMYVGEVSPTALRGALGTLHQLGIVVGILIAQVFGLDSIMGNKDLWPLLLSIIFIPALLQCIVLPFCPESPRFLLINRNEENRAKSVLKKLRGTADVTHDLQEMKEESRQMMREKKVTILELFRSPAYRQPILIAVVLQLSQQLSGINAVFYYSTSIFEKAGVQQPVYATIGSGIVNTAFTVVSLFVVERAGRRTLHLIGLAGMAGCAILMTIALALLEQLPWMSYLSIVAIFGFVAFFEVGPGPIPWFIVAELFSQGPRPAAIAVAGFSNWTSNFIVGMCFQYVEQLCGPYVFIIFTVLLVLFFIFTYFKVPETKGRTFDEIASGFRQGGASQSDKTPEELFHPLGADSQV

| Compound | inhibition [1] | inhibition [2] | inhibition [3] |
| --- | --- | --- | --- |
| CC(c1cccc(S(=O)(=O)NCc2cccc(C(F)(F)F)c2)c1)N1CCC(N2CCCCC2)CC1 (centres undefined) | 6.15% | 7.23% | 7.91% |
| COC(=O)c1cccc(CNCc2cccc(-c3ccc(-c4nc5ccccc5[nH]4)cc3)c2)c1 | 5.57% | 5.76% | 2.19% |
| O=C(Nc1ccc(Cl)cc1)c1cccc(CN2CCCN(Cc3cccc(O)c3)CC2)c1 | -0.2% | -0.04% | 0.01% |
| FC(F)(F)c1ccc2[nH]c(-c3cccc(-c4cccc(CN5CCN(c6ccncc6)CC5)c4)c3)nc2c1 | 1.83% | 2.18% | 3.38% |
| CN1CCN(c2cc3c(cc2Cl)CCN3C(=O)Nc2ccc(NC(=O)c3ccc(C(F)(F)F)cc3)cc2)CC1 | 3.11% | 8.45% | 1.98% |
| COc1ccc(NC(=O)/C=C/c2ccccc2Cl)cc1OCCN1CCC(Cc2cc3ccccc3[nH]2)CC1 | 3.32% | 1.85% | -2.57% |
| Cc1ccccc1C1CCN(C2CCC(NC(=O)/C=C/c3ccc(OC(F)(F)F)cc3)CC2)CC1 (centres undefined) | -0.78% | -1.35% | 0.34% |
| c1ccc(CNCc2cccc(-c3csc(-c4nc5ccccc5[nH]4)c3)c2)cc1 | 4.56% | 5.03% | 3.11% |
| Cc1cc(OCCCn2ccnc2)ccc1-c1csc(/N=C(\N)NCc2ccccc2)n1 | 8.57% | 5.79% | 6.56% |
| CCCc1cc(C)ccc1OCCCON1C(NC(=O)OCC)=NC(NC(=O)OCC)=NC1(C)C | -0.11% | 1.76% | -0.57% |
| COc1ccc(CNC2CCN(C)CC2)cc1-c1ccc(S(=O)(=O)NCCN2CCCC2)s1 | -3.47% | -0.23% | -2.9% |
| N=C(N)c1ccc(NN=Cc2ccc(Oc3ccc(C(=N)N)cc3)cc2)cc1 | 3.43% | 3.55% | 0.79% |
| O=C(Nc1nccs1)c1cc(-c2cccnc2)nc2ccc(Br)cc12 | 7.77% | -0.8% | -0.59% |
| COc1cccc2c(O)c(CNC3CCCCC3)ccc12 | -0.95% | -0.26% | 1.11% |
| CCN(CC)C(=O)C(=O)c1c[nH]c2ccc(Cl)cc12 | 3.24% | 0.07% | 0.85% |
| COc1ccc(NC(=O)c2ccc(-c3cc(NC(=O)c4ccnc(N5CCCC5)c4)ccc3C)s2)cc1N1CCN(C)CC1 | -1.75% | 0.73% | -1.93% |
| CC(C)NCC(O)COc1ccc(Cc2ccc(OCC(O)CNC(C)C)cc2)cc1 (centres undefined) | -0.23% | 0.19% | -0.55% |
| CC(C)c1ccc(NC(=O)c2ccc(CN3CCCN(CC4CCCCC4)CC3)cc2)cc1 | 3.95% | 2.01% | 5.69% |
| Cc1ccccc1C1CCN(C2CCC(NC(=O)/C=C/c3ccc(Cl)cc3)CC2)CC1 (centres undefined) | 1.76% | 2.6% | 2.42% |
| CCC1CN2CCc3c([nH]c4ccccc34)C2CC1CC1=NCCc2c1[nH]c1ccccc21 (centres undefined) | 1.78% | 3.33% | 2.74% |
| N#Cc1ccc(CCNc2nccc(-c3cccc(CN4CCNCC4)c3)n2)cc1 | 12.3% | 12.8% | 6.7% |
| Cc1ccc2[nH]c(C)cc(=NN=CC=Cc3ccccc3)c2c1 | -0.92% | 1.15% | -6.67% |
| O=C(NC1CCC(CCN2CCc3ccc(-c4cnccn4)cc3CC2)CC1)c1cccc(-n2cccn2)c1 (centres undefined) | 10.2% | 7.38% | 8.56% |
| COc1ccc2[nH]ccc(=NN=Cc3cccc(F)c3)c2c1 | 1.01% | 2.87% | 0.07% |
| CCOC(=O)c1ccc(NC(=O)N(Cc2ccc(-c3ccc(CN4CCNCC4)cc3)cc2)Cc2cccnc2)cc1 | 2.01% | 2.09% | 0.48% |

| Compound | inhibition [1] | inhibition [2] | inhibition [3] |
| --- | --- | --- | --- |
| COc1ccc(-c2cccc(NC(=O)c3cccc(C#N)c3)c2)cc1CN1CCC(O)CC1 | 3.79% | 3.97% | 4.2% |
| FC(F)(F)c1ccc(N2CCCN(Cc3cccc(-c4ccccc4CNCc4ccc5c(c4)OCO5)c3)CC2)nc1 | 2.61% | -2.51% | -0.04% |
| CCOc1cc(C)ccc1C1CCN(CCCCNC(=O)c2cccc(-c3ccc(C(F)(F)F)cc3)c2)CC1 | 1.54% | 2.27% | 2.69% |
| Cc1cc(Nc2ncc(C#N)c(Nc3ccccc3C(N)=O)n2)ccc1N1CCN(C)CC1 | 79.2% | 78.8% | 65.4% |
| Fc1ccc2[nH]c(-c3ccc(-c4ccc(CNCCN5CCNCC5)cc4)cc3)nc2c1 | -0.25% | 1.53% | 0.99% |
| O=C(/C=C/C=C/c1ccc(Cl)c(Cl)c1)NCCCCCN1CCCC2CCCCC21 (centres undefined) | 13.3% | 12.3% | 13.2% |
| c1ccc(CCNc2ccnc(Nc3ccc4cn[nH]c4c3)n2)cc1 | 17.8% | 14.8% | 10% |
| CCOc1ccc(-c2nonc2NC(=O)c2ccccc2Cl)cc1OCC | 5.4% | 7.22% | 2.27% |
| Cc1cc(N[C@@H](Cc2ccccc2)C(=O)NC2CCCC2)nc(NCCc2ccc(F)cc2)n1 | 5.06% | 5.18% | -0.53% |
| CC(C)(C)c1ccccc1OC(=O)c1ccccc1 | -1.66% | -1.47% | -0.79% |
| COC(=O)c1noc(C)c1I | 0.86% | 0.08% | 0.59% |
| CCN(CC)CCN(Cc1ccc(-c2ccc(C(F)(F)F)cc2)cc1)C(=O)Cn1c(CCc2ccc(F)c(C#N)c2)nc(=O)c2ccccc21 | 6.73% | 7.67% | 8.84% |
| CN(C)Cc1c(O)ccc2[nH]c(-c3ccc(OC(F)(F)F)cc3)nc12 | 3.92% | 3.22% | 2.9% |
| O=C(Nc1ccc(C(F)(F)F)cc1)c1cccc(S(=O)(=O)NC2CCN(CC3CCCCC3)C2)c1 (centres undefined) | 2.01% | 0.63% | 0.63% |
| COc1cc(OC)nc(-c2cccc(NC(=O)c3ccc4c(=O)n(CCN5CCCCC5)cnc4c3)c2)n1 | 11.9% | 9.45% | 7.35% |
| COc1cccc2cc(C(=O)N[C@@H](CC(C)C)C(=O)NC(/C=N/NC(=O)c3ccccc3)CCc3ccccc3)oc12 (some centres undefined) | -0.59% | 2.83% | 0.75% |
| O=C(Cc1ccc(NC(=O)c2ccc(O)c(-c3ccc(Cl)c(Cl)c3)c2)cc1)NCCN1CCCCC1 | -0.79% | -0.35% | 0.58% |
| O=C(Nc1ccc(-c2cccc(-c3nc4cc(C(F)(F)F)ccc4[nH]3)c2)cc1)Nc1ccc(Cl)c(Cl)c1 | 10.9% | 7.67% | 13% |
| C=CCN1C(=O)C(C(C)=O)=C(O)C1c1ccccc1 (centres undefined) | -0.92% | -4.02% | 0.66% |
| CCOc1cc(C)ccc1C1CCN(CCCCNC(=O)c2cnc(-c3ccc(C(F)(F)F)cc3)[nH]2)CC1 | -1.9% | 2.12% | -0.53% |
| Cc1ccc(NC(=O)c2ccc(CN3CCCN(Cc4cccc(O)c4)CC3)cc2)cc1 | -1.8% | -0.37% | 1.37% |
| COc1ccc(C2CC(c3cccs3)=NN2C(=O)c2ccco2)cc1OC (centres undefined) | 5.38% | 4.8% | 4.31% |
| COc1cccc2c1CCN(CCN1CCC(CNC(=O)c3ccc(-c4ccc(C#N)cc4)cc3)CC1)C2 | 7.68% | 3.84% | 1.38% |
| Cc1cc(N[C@@H](Cc2ccccc2)C(=O)NCc2cccs2)nc(Nc2ccccc2)n1 | 9.96% | 9.21% | 3.98% |
| CCN(CC)CCCNc1ncc2c(-c3ccc(NC(=O)Nc4cc(C(F)(F)F)ccc4F)cc3)nn(C)c2n1 | 4.51% | 4.18% | 4.62% |

| Compound | inhibition [1] | inhibition [2] | inhibition [3] |
| --- | --- | --- | --- |
| CCN(CC)CC(O)CNc1c2ccc([N+](=O)[O-])cc2nc2cc(OC)c(OC)cc12 (centres undefined) | 69% | 71.7% | 42% |
| N=c1[nH]c2cccc3ccc4cccc1c4c32 | 9.96% | 9.29% | 7.95% |
| CC(C)CC1c2[nH]c3ccccc3c2CCN1C(=O)CCc1ccccc1 (centres undefined) | 5.53% | 5.28% | 4.41% |
| COc1ccc(Nc2ncc3c(-c4cccc(NC(=O)Cc5ccc(F)cc5)c4)c[nH]c3n2)cc1OC | 2.27% | 2.59% | 2.37% |
| O=C(CSc1nccn1C1CCCCC1)Nc1cc(C(F)(F)F)ccc1Cl | 8.56% | 9.47% | 7.3% |
| O=c1cc(NCCCNCc2ccc(C(F)(F)F)s2)[nH]c2ccccc12 | -0.41% | 0.6% | 0.9% |
| CCc1cn(C)c2c(N3CCCC3=O)cc(C(=O)N[C@@H](Cc3ccccc3)[C@H](O)CNCc3cccc(OC)c3)cc12 | 2.48% | 2.2% | 2.88% |
| CC(C)Cn1cc2c(ccc3nc(N)nc(N)c32)n1 | 1.25% | 0.94% | 0.32% |
| CC(C)Oc1cc(-c2ccc(S(C)(=O)=O)cc2)nc(N(Cc2cccc(F)c2F)Cc2cccc(F)c2F)n1 | -1.85% | 0.65% | -2.49% |
| CCOC(=O)CCCOc1cc(Cc2cnc(N)nc2N)cc(OC)c1OC | 6.94% | 5.94% | 7.18% |
| O=C(Nc1ccc(Cl)cc1)c1ccc(CN2CCCN(Cc3ccsc3)CC2)cc1 | 2.78% | 1.42% | 7.21% |
| CSc1cccc(NC(=O)Nc2ccc(I)c(OCCN(C)C)c2)c1 | 4.88% | 4.31% | 3.56% |
| CCCCN(CCCC)C(=N)c1cccc2c1CCCC2 | 2.36% | 3.35% | 2.45% |
| Oc1ccc(Cc2ccccc2)cc1CNC1CCCCC1 | 1.43% | 1.57% | 1.87% |
| Cc1[nH]c(C)c(-c2csc3ccccc23)c(=O)c1Cl | 5.32% | 5.33% | 3.61% |
| Cc1ccc(CN2CCCN(Cc3ccc(C(=O)Nc4ccc(Cl)cc4)cc3)CC2)s1 | 2.49% | 2.74% | 0.05% |
| O=c1cc(NCCCNC2CCCc3c2cc(Cl)c(Cl)c3Cl)[nH]c2ccccc12 (centres undefined) | -3.43% | 1.1% | 0.08% |
| O=C(Cc1c[nH]cn1)Nc1cccc(-c2cccc(-c3nc4ccccc4[nH]3)c2)c1 | 9.66% | 12.8% | 7.58% |
| CCN(CCCN1CCCCC1)c1cc(C)nc(Nc2cc(F)cc(F)c2)n1 | 5.16% | 4.98% | 4.62% |
| COc1ccc(-c2cccc(NC(=O)c3cccc(C#N)c3)c2)cc1CN(C)CCN(C)C | 1.23% | 1.39% | 0.48% |
| COc1ccc2nccc([C@@H](O)CN3CCC(NCc4nc5cc(F)c(F)cc5[nH]4)CC3)c2c1 | 0.88% | 2.26% | -0.99% |
| CCc1cc(-c2onc(C(F)(F)F)c2-c2ccccc2)c(O)cc1OC | 3.95% | 3.34% | 7.43% |
| CC1(C)CCC(C)(C)c2c1ccc(C1CCN(CCCCNC(=O)c3ccc(-c4ccc(C#N)cc4)cc3)CC1)c2O | 0.66% | 0.22% | 0.63% |
